Data from ChEMBL document CHEMBL1961873, “Compounds: GSK PKIS; Assays: Nanosyn kinase panel” (2012).

Biological target: T1, cGMP-dependent protein kinase 1 (Homo sapiens) (UniProt Q13976)
T1 sequence (whole entry): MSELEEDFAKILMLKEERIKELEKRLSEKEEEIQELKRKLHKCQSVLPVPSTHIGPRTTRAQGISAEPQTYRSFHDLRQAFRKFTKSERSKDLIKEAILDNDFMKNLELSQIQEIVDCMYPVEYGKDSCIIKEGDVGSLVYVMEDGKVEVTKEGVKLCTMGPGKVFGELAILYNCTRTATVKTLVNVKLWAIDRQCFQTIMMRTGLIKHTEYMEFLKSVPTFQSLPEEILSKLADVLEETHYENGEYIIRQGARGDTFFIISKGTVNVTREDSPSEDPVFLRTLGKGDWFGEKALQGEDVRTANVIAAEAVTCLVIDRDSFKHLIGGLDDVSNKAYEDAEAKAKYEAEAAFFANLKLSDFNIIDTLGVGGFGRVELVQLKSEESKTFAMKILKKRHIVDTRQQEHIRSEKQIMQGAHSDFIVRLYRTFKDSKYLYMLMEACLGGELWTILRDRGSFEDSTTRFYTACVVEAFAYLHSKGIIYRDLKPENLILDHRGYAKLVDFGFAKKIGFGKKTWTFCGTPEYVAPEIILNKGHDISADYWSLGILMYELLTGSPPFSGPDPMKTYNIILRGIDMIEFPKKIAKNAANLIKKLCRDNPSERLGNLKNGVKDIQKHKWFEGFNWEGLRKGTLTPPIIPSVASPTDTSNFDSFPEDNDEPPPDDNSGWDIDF
Details: at 0.1 µM

Compound | inhibition
Cc1ccc(O)cc1Nc1ccnc2cc(-c3ccccn3)ccc12 | 3.58%
COC(=O)c1sc(-n2cnc3cc(OC)c(OC)cc32)cc1OCc1ccccc1C(F)(F)F | 2.01%
COc1cc2ncn(-c3cc(OCc4ccccc4C(F)(F)F)c(C(=O)N(C)C)s3)c2cc1OC | -0.43%
CC(C)COC(=O)c1ccc2c(c1)/C(=C/Nc1ccc(S(N)(=O)=O)cc1)C(=O)N2 | 4.93%
CCc1nn2ncccc2c1-c1ccnc(NC2CC2)n1 | 1.92%
CC(=O)Nc1cccc(C#Cc2cncnc2Nc2ccc(OCc3cccc(F)c3)c(Cl)c2)c1 | 3.13%
CCn1cc(-c2ccnc3[nH]ccc23)c(-c2cccc(NC(=O)Nc3ccc(OCc4ccccc4)cc3)c2)n1 | 2.12%
COc1ccc(-c2nn3ncccc3c2-c2ccnc(Nc3ccc4c(c3)OCCO4)n2)cc1 | -0.47%
COC(=O)Nc1nc2ccc(S(=O)(=O)c3ccc(NC(=O)Nc4cc(C(F)(F)F)ccc4F)cc3)cc2[nH]1 | 2.21%
Cc1ccc2c(-c3ccnc(Nc4ccccc4)n3)c(-c3ccc(F)cc3)nn2n1 | 1.32%
COc1cccc(-n2ncc3c(N/N=C/c4ccc(F)cc4)ncnc32)c1 | 1.9%
CCn1c(-c2nonc2N)nc2c(C#CC(C)(C)O)ncc(OC3CCNCC3)c21 | 31.1%
Nc1ncc(-c2cccc(S(N)(=O)=O)c2)c2scc(-c3ccc(F)c(Cl)c3)c12 | 1.07%
O=C(Nc1n[nH]c2cc(-c3ccc(F)cc3)ccc12)C1CC1 | 4.3%
[O-][S+]1CCN(Cc2ccc(-c3ccc4ncnc(Nc5ccc(OCc6cccc(F)c6)c(Cl)c5)c4c3)o2)CC1 | 3.87%
Fc1cccc(COc2ccc(Nc3ncnc4sc(-c5ccco5)cc34)cc2Cl)c1 | 2.93%
NS(=O)(=O)c1ccc(Nc2ncc(-c3ccccc3)o2)cc1 | 1.9%

Compound | inhibition
CCNC(=O)O[C@H]1CN[C@H](C#Cc2cc3ncnc(Nc4ccc(OCc5cccc(F)c5)c(Cl)c4)c3s2)C1 | 2.33%
CCN(CC)S(=O)(=O)c1ccc(OC)c(Nc2ncc(-c3ccccc3)o2)c1 | 0.75%
COc1ccc(-c2oc3ncnc(N)c3c2-c2ccc(NC(=O)Nc3cc(C(F)(F)F)ccc3F)cc2)cc1 | 4.53%
CNC(=O)c1cc(-c2ccc(F)cc2)cc(-c2ccc(S(=O)(=O)N3CCCC3)cc2)c1N | 1.61%
CCn1c(-c2nonc2N)nc2ccccc21 | 6.5%
CCn1c(-c2nonc2N)nc2c(C#CC(C)(C)O)nc(OC[C@H](N)c3ccccc3)cc21 | 23.8%
CCn1c(-c2nonc2N)nc2cnc(Oc3cccc(NC(=O)c4ccc(N(C)C)cc4)c3)cc21 | 56.1%
COc1ccc(CNC(=O)c2ccc(-c3cc(-c4nnc(C)o4)ccc3C)cc2)cc1 | 3.61%
Clc1ccc(-c2nn3ncccc3c2-c2ccnc(Nc3ccccc3)n2)cc1 | 3.3%
COc1cc(/C=N/Nc2ncnc3[nH]ncc23)ccc1O | 3.83%
CCOc1ccc2c(-c3ccnc(Nc4cccc(C(F)(F)F)c4)n3)cnn2n1 | 0.52%
NS(=O)(=O)c1ccc(N/N=C2\C(=O)Nc3ccc4ncccc4c32)cc1 | 4.46%
O=C(O[C@H]1CN[C@H](C#Cc2cc3ncnc(Nc4ccc(Cc5ccccc5)cc4)c3s2)C1)N1CCOCC1 | 3.46%
FC(F)(F)c1cccc(-c2nn3ncccc3c2-c2ccnc(Nc3ccc4c(c3)OCCO4)n2)c1 | 0.41%
c1cc(-c2cnn3nc(N4CCOCC4)ccc23)nc(NC2CC2)n1 | 2.98%
COc1ccc(-c2cc3c(N)ncnc3o2)cc1 | -0.46%

Biological target: T1, cGMP-dependent protein kinase 1 (Homo sapiens)
Details: at 1 µM

Compound | inhibition
Cc1ccc(O)cc1Nc1ccnc2cc(-c3ccccn3)ccc12 | 1.99%
COC(=O)c1sc(-n2cnc3cc(OC)c(OC)cc32)cc1OCc1ccccc1C(F)(F)F | 4.24%
COc1cc2ncn(-c3cc(OCc4ccccc4C(F)(F)F)c(C(=O)N(C)C)s3)c2cc1OC | 0.77%
CC(C)COC(=O)c1ccc2c(c1)/C(=C/Nc1ccc(S(N)(=O)=O)cc1)C(=O)N2 | 14.3%
CCc1nn2ncccc2c1-c1ccnc(NC2CC2)n1 | 3.59%
CC(=O)Nc1cccc(C#Cc2cncnc2Nc2ccc(OCc3cccc(F)c3)c(Cl)c2)c1 | 3.55%
CCn1cc(-c2ccnc3[nH]ccc23)c(-c2cccc(NC(=O)Nc3ccc(OCc4ccccc4)cc3)c2)n1 | 1.15%
COc1ccc(-c2nn3ncccc3c2-c2ccnc(Nc3ccc4c(c3)OCCO4)n2)cc1 | -2.7%
COC(=O)Nc1nc2ccc(S(=O)(=O)c3ccc(NC(=O)Nc4cc(C(F)(F)F)ccc4F)cc3)cc2[nH]1 | 3.86%
Cc1ccc2c(-c3ccnc(Nc4ccccc4)n3)c(-c3ccc(F)cc3)nn2n1 | 2.92%
COc1cccc(-n2ncc3c(N/N=C/c4ccc(F)cc4)ncnc32)c1 | 4.15%
CCn1c(-c2nonc2N)nc2c(C#CC(C)(C)O)ncc(OC3CCNCC3)c21 | 77.4%
Nc1ncc(-c2cccc(S(N)(=O)=O)c2)c2scc(-c3ccc(F)c(Cl)c3)c12 | -0.14%
O=C(Nc1n[nH]c2cc(-c3ccc(F)cc3)ccc12)C1CC1 | 6.58%
[O-][S+]1CCN(Cc2ccc(-c3ccc4ncnc(Nc5ccc(OCc6cccc(F)c6)c(Cl)c5)c4c3)o2)CC1 | 3.85%
Fc1cccc(COc2ccc(Nc3ncnc4sc(-c5ccco5)cc34)cc2Cl)c1 | 1.81%
NS(=O)(=O)c1ccc(Nc2ncc(-c3ccccc3)o2)cc1 | 4.85%

Compound | inhibition
CCNC(=O)O[C@H]1CN[C@H](C#Cc2cc3ncnc(Nc4ccc(OCc5cccc(F)c5)c(Cl)c4)c3s2)C1 | 3.36%
CCN(CC)S(=O)(=O)c1ccc(OC)c(Nc2ncc(-c3ccccc3)o2)c1 | 0.61%
COc1ccc(-c2oc3ncnc(N)c3c2-c2ccc(NC(=O)Nc3cc(C(F)(F)F)ccc3F)cc2)cc1 | 3.73%
CNC(=O)c1cc(-c2ccc(F)cc2)cc(-c2ccc(S(=O)(=O)N3CCCC3)cc2)c1N | 2.76%
CCn1c(-c2nonc2N)nc2ccccc21 | 30.9%
CCn1c(-c2nonc2N)nc2c(C#CC(C)(C)O)nc(OC[C@H](N)c3ccccc3)cc21 | 71.3%
CCn1c(-c2nonc2N)nc2cnc(Oc3cccc(NC(=O)c4ccc(N(C)C)cc4)c3)cc21 | 73%
COc1ccc(CNC(=O)c2ccc(-c3cc(-c4nnc(C)o4)ccc3C)cc2)cc1 | 3.68%
Clc1ccc(-c2nn3ncccc3c2-c2ccnc(Nc3ccccc3)n2)cc1 | 5.54%
COc1cc(/C=N/Nc2ncnc3[nH]ncc23)ccc1O | 14.8%
CCOc1ccc2c(-c3ccnc(Nc4cccc(C(F)(F)F)c4)n3)cnn2n1 | 1.15%
NS(=O)(=O)c1ccc(N/N=C2\C(=O)Nc3ccc4ncccc4c32)cc1 | 22.6%
O=C(O[C@H]1CN[C@H](C#Cc2cc3ncnc(Nc4ccc(Cc5ccccc5)cc4)c3s2)C1)N1CCOCC1 | 3.85%
FC(F)(F)c1cccc(-c2nn3ncccc3c2-c2ccnc(Nc3ccc4c(c3)OCCO4)n2)c1 | 2.81%
c1cc(-c2cnn3nc(N4CCOCC4)ccc23)nc(NC2CC2)n1 | 6.68%
COc1ccc(-c2cc3c(N)ncnc3o2)cc1 | 0.25%
